Pf growth 48h: inhibits P. falciparum growth in the first generation, 48 h; 5.9% of 310,000 active; Potency, µM (series often up to 28.7 µM), for inactives: at the top dose activity change, negative = inhibition, actives largely listed as inhibitors; P. falciparum luciferase growth in erythrocytes, 48 h; also: potency is read from the fitted curve at half-maximal effect; % is scaled to controls: 0 for no effect and ±100 for the full control effect
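Read-out is firefly luciferase luminescence from an integrated reporter in P. falciparum, so falling signal marks reduced parasite growth. Infected erythrocytes were at 2% hematocrit and 0.1% parasitemia (final) in Albumax-supplemented RPMI 1640.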
Shiga inhibitor: Shiga toxin inhibition; inhibition, % at 38.7 µM; Vero cells, Shiga toxin protein synthesis inhibition reporter; 9.2% of 290,000 active; in the data active = inhibition mostly above about 28%, no sharp cut-off; inactive = mostly below about 43%; also: 0% is about no effect
Pf growth 96h: inhibits malaria parasite growth, 96 h | P. falciparum luciferase reporter growth, 96 h | 6.9% of 320,000 active | Potency, µM (series often up to 28.7 µM), for inactives: top-dose activity change, negative = inhibition, actives largely listed as inhibitors | AID 504834; also: potency is read from the fitted curve at half-maximal effect; % is scaled to controls: 0 for no effect and ±100 for the full control effect
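Cell-based qHTS: luciferase-tagged P. falciparum in erythrocytes (2% hematocrit, 0.05% parasitemia final) incubated with compounds for 96 hours, 37 C, 5% CO2; luciferase detection reagent then added and luminescence measured.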
NS1 function inh: inhibitors of influenza NS1 protein function | AID 2326 | Potency, µM (titrated, usually from 46.1 µM), for the others: at the highest dose activity, positive = more growth | 0.4% of 270,000 active; calls by dose curve; also: potency is read from the fitted curve at half-maximal effect; actives are rising curves; nearly all actives have a fitted effect of over 50% in size
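Recovery from NS1-induced slow growth read by OD600 in budding yeast switched to galactose assay medium (pH 6.0, -URA) at 1:100 dilution. Compound 23 nl per well; the matching strain lacking NS1 serves as control.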
CHX counter: counter-screen for Shiga toxin inhibitors: cycloheximide protein synthesis inhibition; cell reporter, cycloheximide protein synthesis inhibition counterscreen; max response, %; 12% of 300,000 active; AID 2314; in the data active = max response mostly above about 13%, no sharp cut-off; inactive = mostly below about 14%; also: read at 38.3 µM for the half of the compounds with a filed dose; 0% is about no effect
FBPA Giardia inh: Giardia lamblia aldolase inhibition. 0.71% of 290,000 active. A8B2U2. purified Giardia FBPA. Potency, µM (titrated, usually from 59.6 µM), for inactives: at the highest dose activity, negative = inhibition, usual class: inhibitors. AID 2451; also: potency is read from the fitted curve at half-maximal effect; % is scaled to controls: 0 for no effect and ±100 for the full control effect; nearly all actives have a fitted effect of over 55% in size
Target sequence (A8B2U2 whole entry, looked up): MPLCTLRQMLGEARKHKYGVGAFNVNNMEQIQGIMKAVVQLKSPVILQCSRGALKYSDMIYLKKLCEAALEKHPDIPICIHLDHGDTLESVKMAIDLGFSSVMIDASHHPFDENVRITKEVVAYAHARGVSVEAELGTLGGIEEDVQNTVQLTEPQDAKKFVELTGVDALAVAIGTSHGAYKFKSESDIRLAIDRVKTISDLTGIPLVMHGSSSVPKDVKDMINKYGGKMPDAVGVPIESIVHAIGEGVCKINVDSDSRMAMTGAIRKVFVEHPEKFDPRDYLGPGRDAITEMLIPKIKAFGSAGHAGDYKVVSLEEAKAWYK
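Giardia FBPA (40 nM reagent) was preincubated 10 min at RT with compound (up to 57.5 uM final), then substrate plus GAPDH/TPI/NAD/arsenate coupling system with diaphorase/resazurin was added; resorufin fluorescence (525/598 nm) was read after 20 min.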
Flu NS1 inh: validation of influenza NS1 protein function inhibitors | shares compounds with NS1 function inh | influenza NS1 function cell assay, 15-point titration | activity change, negative = inhibition, % at 32.9 µM | 1,400 tested, under 10 active | AID 492980; calls by dose curve; also: 0% is about no effect
PR8 titer: influenza virus titer reduction, NS1 project; shares compounds with NS1 function inh; MDCK infected influenza A/PR/8/34, virus titer TCID50; hits give low values; virus titer (log TCID50), log10 TCID50 at 5 µM; 30% of 95 active; AID 504647; call rule not given here
* marks the source's active call; other numbers are inactive results; [ ] = remark or other dose. Shown are actives, neighbours in structure and some others; about 21% of the full set was active somewhere. Unless noted, calls follow the shape of the dose curve; as a rule, active = well fitted curve in the direction sought with a large enough effect; inconclusive = small, poorly fitted or top-dose-only effect, or another doubt; inactive = no such curve, though single readings can be large; an effect the other way counts as inactive or inconclusive.

Screening O=C(COC(=O)c1c[nH]c2ccccc12)Nc1cccc(F)c1 returned Pf growth 48h -8.2% and Pf growth 96h 36.3%.
`CCC1CCCCN1CCCNC(=O)COc1cc(=O)n(C)c2ccccc12` (stereo unspecified) gave Pf growth 48h 5.1%, Shiga inhibitor 3.9, Pf growth 96h 61.1%, NS1 function inh 1.8%, CHX counter 1.5 and FBPA Giardia inh -12.2%.
OC(Cc1nc2ccccc2[nH]1)c1ccccc1Cl (stereo unspecified) was read as Pf growth 48h -2.2%, Shiga inhibitor 107.5*, Pf growth 96h inconclusive, NS1 function inh 0.282µM*, CHX counter 48.8*, FBPA Giardia inh 3.5% and Flu NS1 inh -28.9.
Cc1cc(C(=O)NNC(=O)c2ccc(C)c([N+](=O)[O-])c2)c(C)o1 was read as Pf growth 48h inconclusive and Pf growth 96h 24.5%.
For COc1cccc(-c2nc(N3CCC(C)CC3)c3ccccc3n2)c1O the results were Pf growth 48h -9.0%, Shiga inhibitor -24.3, Pf growth 96h 32.1%, NS1 function inh 20µM*, CHX counter -5.9, FBPA Giardia inh 0.5% and Flu NS1 inh -28.9.
For COc1ccc(/C=N/N=C2/NC(=O)CC(C(=O)O)S2)cc1 (stereo unspecified) the results were Pf growth 48h 2.4%, Shiga inhibitor -3.6, Pf growth 96h 44.4%, NS1 function inh 20.8%, CHX counter 1.0 and FBPA Giardia inh -10.0%.
COc1ccccc1NC(=O)NNC(=O)c1ccc2ccccc2c1 was read as Pf growth 48h inconclusive, Shiga inhibitor -4.4, Pf growth 96h 37.4%, NS1 function inh 5.8%, CHX counter -2.6 and FBPA Giardia inh 1.2%.
C[C@@H]1C(=O)O[C@H]2[C@@H](O)[C@@]34[C@H]5CC(C(C)(C)C)[C@]36[C@@H](OC(=O)[C@@H]6O)O[C@@]4(C(=O)O5)[C@@]12O (stereo partly specified) was read as FBPA Giardia inh 5.9%.
`COc1ccc2[nH]c(=O)c(CN(Cc3ccccc3)Cc3nnnn3CC3CCCO3)cc2c1` (stereo unspecified) gave Pf growth 48h 0.0%, Shiga inhibitor -9.6, Pf growth 96h 6.0%[5.75 µM], NS1 function inh -28.4%, CHX counter 0.3 and FBPA Giardia inh 1.4%.
`CCN(CC)CC#Cc1ccc(C)cc1` gave Pf growth 48h 14.3%, Shiga inhibitor 28.8, Pf growth 96h 20.1%, NS1 function inh -1.5%, CHX counter -1.3 and FBPA Giardia inh -9.3%.
Screening CC1Oc2ccccc2N(CC(=O)N2CCCCC2)C1=O (stereo unspecified) returned Pf growth 48h inconclusive, Shiga inhibitor -5.3, Pf growth 96h 32.2%, NS1 function inh 10µM*, CHX counter -4.8, FBPA Giardia inh 9.4% and Flu NS1 inh 8.6.
For O=C(NC1C(=O)NNC1c1ccc(Cl)cc1)c1ccc(F)cc1 (stereo unspecified) the results were Pf growth 48h 9.0%, Shiga inhibitor -2.3, Pf growth 96h -22.4%, NS1 function inh -0.9%, CHX counter 2.5 and FBPA Giardia inh -15.5%.
For COC(=O)c1cc(C(=O)OC)cc(N2C(=O)CC(NNC(=O)c3ccc(C)cc3)C2=O)c1 (stereo unspecified) the results were Pf growth 48h -3.2%, Shiga inhibitor 17.9, Pf growth 96h inconclusive, NS1 function inh 7.08µM*, CHX counter 11.3, FBPA Giardia inh 20.5% and Flu NS1 inh 12.3.
